Composite z-score and z-score data for 18 compounds are collected here from PubChem BioAssay.

Structures are written as SMILES. Active and inactive are the calls of the source. Unless noted, the rule behind the calls is not given here.

For experiment [1], the system named is Wnt5a (protein binding on small-molecule microarray). Briefly: small molecules binding Wnt5a protein – biophysical, small-molecule microarray, 635/667 nm fluorescence, primary screen (AID 1142).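 Note: fluorescence read at 667 nm with signal to noise per printed feature.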 Particulars: 635 nm fluorescence, higher = more signal.
A short description of experiment [2]: ATP-based viability of Huh7 replicon cells – cell-based, CellTiter-Glo luminescence, basal, 48 h, cytotoxicity control for HCV replication inhibitor project, primary screen (AID 1143).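 Note: Huh7 hepatoma cells carrying a hepatitis C replication reporter with no stimulus; test concentration not given here.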 The following applies: higher = more signal, called active from +8 up or from −8 down.
A short description of experiment [3]: Pseudomonas biofilm growth suppression – PAO1 strain, BacTiter-Glo luminescence, LB-PBS, primary screen (AID 1144). The following applies: P. aeruginosa PAO1 biofilm, 12 h, higher = more signal.
Experiment [4] can be described thus: basal CRE-LacZ reporter activity in PC12 – cell-based, unstimulated, primary screen (AID 1145). Particulars: no forskolin, luminescence, 4.5 h, higher = more signal, called active from +8 up or from −8 down.
Experiment [5] can be described thus: forskolin-driven CRE-LacZ activity in PC12 – cell-based, CRE-LacZ reporter, forskolin-stimulated, primary screen (AID 1146).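 Note: PC12 cells with 6xCRE LacZ reporter stimulated by forskolin 10 µM; beta-galactosidase reporter signal reflecting CREB driven transcription.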 Particulars: luminescence, 4.5 h, higher = more signal, called active from +8 up or from −8 down.
In experiment [6] the target is Streptavidin (Streptomyces avidinii) (UniProt P22629). Briefly: compounds binding control protein streptavidin – biophysical, small-molecule microarray, 635/667 nm fluorescence, artefact control for SMM compound annotation, primary screen (AID 1147).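 Note: signal reflects streptavidin binding to arrayed compounds as a control protein.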 Particulars: higher = more signal.
Streptavidin (Streptomyces avidinii), sequence (P22629 whole entry, looked up): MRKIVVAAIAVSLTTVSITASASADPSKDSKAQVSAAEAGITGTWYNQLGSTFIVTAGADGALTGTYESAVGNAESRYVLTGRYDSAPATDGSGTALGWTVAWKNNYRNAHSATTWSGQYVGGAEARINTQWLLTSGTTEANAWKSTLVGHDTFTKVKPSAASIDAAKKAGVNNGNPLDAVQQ
Experiment [7] in a line: probe aInhba binding on compound microarray – biochemical, small-molecule microarray, 635/667 nm fluorescence, primary screen (AID 1148).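 Note: score merges 667nm spot fluorescence with signal-to-noise for antibody binding to printed compounds.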 Particulars: higher = more signal.
The target of experiment [8] is Torsin-1A (Homo sapiens) (UniProt O14656). In words: TOR1A wild-type binding on microarray – cell lysate, small-molecule microarray, lysate, 635/667 nm, primary screen (AID 1149). Particulars: COS7 hTOR1A-WT lysate, 635 nm fluorescence, higher = more signal.
Torsin-1A (Homo sapiens), sequence (O14656 whole entry, looked up): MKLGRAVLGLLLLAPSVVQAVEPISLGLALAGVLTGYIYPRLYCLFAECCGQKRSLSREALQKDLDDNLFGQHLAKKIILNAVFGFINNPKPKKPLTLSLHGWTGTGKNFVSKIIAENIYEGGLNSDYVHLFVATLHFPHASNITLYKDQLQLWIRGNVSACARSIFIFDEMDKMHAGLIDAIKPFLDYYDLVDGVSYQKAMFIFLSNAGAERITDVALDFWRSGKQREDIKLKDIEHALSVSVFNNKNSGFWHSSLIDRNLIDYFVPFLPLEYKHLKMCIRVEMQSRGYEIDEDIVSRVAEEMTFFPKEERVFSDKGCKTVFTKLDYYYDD
Experiment [9] shares this target. Briefly: torsin A mutant lysate binding on microarrays – cell lysate, small-molecule microarray, COS7 lysate, 635/667 nm fluorescence, primary screen (AID 1150).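 Note: score pools 667 nm emission and signal to noise measuring lysate protein binding.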 Particulars: COS7 hTOR1A mutant lysate, 635 nm fluorescence, higher = more signal.
The test system of experiment [10] is Sonic hedgehog protein (Shh). Briefly: Sonic hedgehog microarray binding compounds – biochemical, small-molecule microarray, 635/667 nm fluorescence, primary screen (AID 1151).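 Note: Shh protein binding to compounds spotted on small-molecule microarray slides; score combines spot fluorescence intensity with signal-to-noise across triplicate slides.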 The following applies: 635 nm fluorescence, higher = more signal.

On to `CC(C)(C)OC(=O)CC[C@]1(C(=O)NCc2ccccc2)N=C(c2ccc(OCCCO)cc2)O[C@H]1c1ccccc1CN=[N+]=[N-]`, for which the composite z-score in experiment [1] turned out to be 1.3; in [6], 1.2; in experiment [7] it was 0.138; with Torsin-1A (Homo sapiens) [8], 0.245; with Torsin-1A (Homo sapiens) [9], 0.895; in [10], 1.36. For the same compound, the z-score is -3.05 (inactive) in experiment [2], -0.368 (inactive) in [3], 0.344 (inactive) in [4] and -0.156 (inactive) in experiment [5].
`C=C[C@@H](OC)[C@H](OC(=O)Nc1ccc(SC)cc1)c1ccc(O)c(F)c1`: the composite z-score is 0.183 in [1]; -0.376 in [6]; 0.0679 in [7]; 0.242 with Torsin-1A (Homo sapiens) [8]; 0.679 in the experiment with Torsin-1A (Homo sapiens) [9]; 1.14 in experiment [10]. Also, the z-score in experiment [2] is -1.57 (inactive); in [3], -1.04 (inactive); in experiment [4] it was 0.847 (inactive); in experiment [5], 0.425 (inactive).
Turning to `Cc1cc(C)cc(N2C(=O)CSC2c2cccc([N+](=O)[O-])c2)c1` (stereo not given), the composite z-score in [1] is 0.423; in [6] it was 1.2; in experiment [7], 0.0506; with Torsin-1A (Homo sapiens) [8], 0.337; with Torsin-1A (Homo sapiens) [9] it was 0.526; in [10], 0.899. The z-score in experiment [2] was -0.894 (inactive); in [3], 0.75 (inactive); in [4], -0.438 (inactive); in [5], -1.04 (inactive).
Consider `C=CCOC(=O)[C@H]1[C@@H]2C(=O)O[C@@H](c3ccccc3)[C@@H](c3ccccc3)N2[C@@H](c2ccc(OCCOC(=O)[C@@H]3C[C@@H]4C(=O)N5CCC[C@H]5C(=O)N4[C@@H]3c3ccc(O)cc3)cc2)[C@]12C(=O)Nc1ccc(I)cc12`, for which the composite z-score was 0.269 in experiment [1]; 0.107 in [6]; 0.177 in experiment [7]; 0.655 in the experiment with Torsin-1A (Homo sapiens) [8]; 0.504 with Torsin-1A (Homo sapiens) [9]; 1.72 in experiment [10]. Besides, the z-score in [2] is -0.648 (inactive); in [3], -0.42 (inactive); in experiment [4], 0.423 (inactive); in experiment [5], 0.016 (inactive).
`COC(=O)c1c2oc(c1C(=O)OC)C(=O)N(Cc1ccccc1)Cc1cn(nn1)C[C@H](Cc1ccccc1)NC(=O)N[C@H](CO)CC2`: the composite z-score in [1] was 0.131; in experiment [6], -0.25; in experiment [7] it was -0.154; in the experiment with Torsin-1A (Homo sapiens) [8], -0.0053; with Torsin-1A (Homo sapiens) [9], 0.218; in [10], 0.346. For the same compound, the z-score was -1.84 (inactive) in experiment [2], -1.12 (inactive) in [3], 0.964 (inactive) in experiment [4] and -1.16 (inactive) in experiment [5].
In the case of `COC(=O)CCCCCCC(=O)Nc1ccc(NC(=O)CCCC[P+](c2ccccc2)(c2ccccc2)c2ccccc2)cc1`, the composite z-score in [1] was 0.38; in [6] it was 0.352; in experiment [7] it was -0.0645; with Torsin-1A (Homo sapiens) [8], 0.463; with Torsin-1A (Homo sapiens) [9], 0.28; in experiment [10], 1.89. In addition, the z-score in experiment [2] was -0.238 (inactive); in experiment [3], -0.873 (inactive); in experiment [4], 0.575 (inactive); in experiment [5] it was -1.85 (inactive).
On to `COC(=O)[C@@]1(Cc2ccc(F)cc2)[C@H]2c3cc(C(=O)N4CCCC4)n(CCN4CNCC4=O)c3C[C@H]2CN1C(=O)c1ccccc1`, for which the composite z-score in experiment [1] is 0.289; in experiment [6], 1.04; in experiment [7], 0.179; in the experiment with Torsin-1A (Homo sapiens) [8], 1.51; in the experiment with Torsin-1A (Homo sapiens) [9] it was 1.77; in [10], -0.164. Besides, the z-score is -1.11 (inactive) in [2], -0.917 (inactive) in experiment [3], 0.39 (inactive) in experiment [4] and -1.08 (inactive) in experiment [5].
On to `CC1CC/C=C\[C@H]2OC34C=CCN(c5ccc(Cl)cc5)C(=O)[C@H]3N(CCCCCO)C(=O)[C@]4(C)C2C(=O)O1` (stereo not given in full), for which the composite z-score in [1] is -0.793; in experiment [6], -1.18; in [7] it was -0.251; with Torsin-1A (Homo sapiens) [8], -2.18; with Torsin-1A (Homo sapiens) [9], -1.48; in [10], -0.449. Besides, the z-score was 0.504 (inactive) in experiment [2], 0.454 (inactive) in experiment [3], 0.329 (inactive) in experiment [4] and -0.75 (inactive) in experiment [5].
In the case of `Cc1ccc(S[C@]2(C(=O)O)CC(=O)N(Cc3cc(C(F)(F)F)cc(C(F)(F)F)c3)[C@@H]2c2ccc(CO)cc2)cc1`, the composite z-score in [1] was -0.256; in experiment [6] it was -0.882; in experiment [7] it was -0.128; with Torsin-1A (Homo sapiens) [8] it was -0.272; in the experiment with Torsin-1A (Homo sapiens) [9], -0.62; in experiment [10], -1.26. Also, the z-score in [2] was 0.0756 (inactive); in experiment [3], -0.00769 (inactive); in [4], 0.621 (inactive); in experiment [5] it was 0.573 (inactive).
On to `C=CCC(OC(C)=O)[C@@H]1[C@@H](N(Cc2ccc(-c3cccc(C(F)(F)F)c3)o2)C(=O)c2ccc(C)cc2)c2cc(OCCCO)ccc2N1C(=O)c1ccc2ccccc2c1` (stereo not given in full), for which the composite z-score was 0.0344 in experiment [1]; 0.203 in experiment [6]; -0.024 in experiment [7]; -0.361 in the experiment with Torsin-1A (Homo sapiens) [8]; -0.0628 with Torsin-1A (Homo sapiens) [9]; 0.772 in [10]. Also, the z-score in experiment [2] was -0.478 (inactive); in experiment [3], -1.39 (inactive); in experiment [4], -0.519 (inactive); in experiment [5], 0.291 (inactive).
Take `C=C(/C(=C/C[C@@H](OC(C)=O)c1cccc(OCCO)c1)c1cc(C(=O)OC)ccc1OC)C(C)C`: the composite z-score was 0.148 in [1]; -0.19 in experiment [6]; -0.152 in experiment [7]; 0.875 with Torsin-1A (Homo sapiens) [8]; 1.36 with Torsin-1A (Homo sapiens) [9]; 1.73 in [10]. Moreover, the z-score in experiment [2] is -1.38 (inactive); in experiment [3], -0.251 (inactive); in [4] it was 3.49 (inactive); in experiment [5] it was 0.32 (inactive).
Turning to `COC(=O)[C@@]1(Cc2ccccc2)[C@H]2c3cc(C(=O)N(C)C)n(CCc4ccc(O)c(OC)c4)c3C[C@H]2CN1C(=O)c1ccccc1`, the composite z-score in experiment [1] was 1.01; in [6], 0.545; in experiment [7], 1.07; with Torsin-1A (Homo sapiens) [8], 0.0405; in the experiment with Torsin-1A (Homo sapiens) [9], 0.212; in experiment [10] it was -0.0598. Further, the z-score in experiment [2] was 0.394 (inactive); in experiment [3], 0.333 (inactive); in experiment [4] it was 0.201 (inactive); in [5] it was 0.334 (inactive).
Consider `C=C(/C(=C/C[C@H](OC(C)=O)c1ccccc1OCCO)c1cc(C(=O)OC)ccc1OC)C(C)C`, for which the composite z-score in [1] is 0.608; in experiment [6] it was -1.06; in experiment [7], 0.0906; with Torsin-1A (Homo sapiens) [8] it was 0.356; in the experiment with Torsin-1A (Homo sapiens) [9], 1.53; in experiment [10], 1.4. Further, the z-score is -3.44 (inactive) in experiment [2], 0.48 (inactive) in experiment [3], 13.6 (active) in experiment [4] and -0.556 (inactive) in experiment [5].
`C=CC[C@]1(C(=O)NCCN2CCOCC2)N=C(c2ccc(OCCCO)cc2)O[C@H]1c1ccccc1CN=[N+]=[N-]`: the composite z-score in experiment [1] was 1.08; in [6], -0.422; in [7] it was -0.374; in the experiment with Torsin-1A (Homo sapiens) [8] it was 1.39; in the experiment with Torsin-1A (Homo sapiens) [9], 1.11; in experiment [10], 0.284. Moreover, the z-score in [2] is -0.933 (inactive); in experiment [3], 0.81 (inactive); in experiment [4] it was 2.01 (inactive); in experiment [5], -0.784 (inactive).
On to `COC(=O)[C@H](Cc1ccccc1)N1CC(/C=C/C2CC2)=C[C@H]1[C@H](O)Cc1ccccc1`, for which the composite z-score in [1] is -0.0412; in experiment [6], 0.626; in [7] it was -0.0523; with Torsin-1A (Homo sapiens) [8], 0.211; with Torsin-1A (Homo sapiens) [9], 0.188; in experiment [10] it was 0.593. The z-score in experiment [2] was -2.83 (inactive); in [3], 0.954 (inactive); in [4], 2.1 (inactive); in experiment [5], 18.9 (active).
Regarding `CN(C)C(=O)C1N=C(c2ccc(OCCCO)cc2)N(c2ccccc2)O1` (stereo not given), the composite z-score in experiment [1] is 1.15; in [6], -0.151; in [7], 0.0658; with Torsin-1A (Homo sapiens) [8], 1.19; with Torsin-1A (Homo sapiens) [9] it was 1.56; in experiment [10] it was 2.03. The z-score in [2] was -1.17 (inactive); in experiment [3], 0.265 (inactive); in [4], 0.0451 (inactive); in experiment [5], -0.102 (inactive).
`COC1OC[C@]2(C)[C@H]3C4=C(CN2C(=O)OC(C)(C)C)[C@H](C)C(CO)C(CO)C4CC[C@@H]13` (stereo not given in full): the composite z-score was 0.987 in [1]; 2.17 in experiment [6]; 0.109 in [7]; 0.288 with Torsin-1A (Homo sapiens) [8]; 0.86 with Torsin-1A (Homo sapiens) [9]; -0.0425 in experiment [10]. In addition, the z-score in experiment [2] was -0.14 (inactive); in experiment [3], 0.326 (inactive); in experiment [4], 0.197 (inactive); in [5] it was 0.212 (inactive).
For the compound `CCCC[C@@H]1C[C@H]1[C@@H](NC(=O)Cc1ccccc1)c1ccc(-c2ccccc2)cc1`, the composite z-score in experiment [1] is -0.111; in experiment [6], 0.698; in [7], -0.158; with Torsin-1A (Homo sapiens) [8] it was -0.369; with Torsin-1A (Homo sapiens) [9], 0.21; in [10], -0.756. Also, the z-score was -1.31 (inactive) in experiment [2], 1.65 (inactive) in experiment [3], 0.39 (inactive) in experiment [4] and 1.19 (inactive) in experiment [5].
